# Reference: PubChem BioAssay
# Values without a mark were called inactive. No rule for the calls is given here.
# Experiment: compounds altering viability of human ES cells (AID 493140);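 also: cells exposed to compounds for four days before counting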
# Conditions: human embryonic stem cell survival screen; stronger effect = higher value
row,Compound,survival
1,CC/C=C\C[C@H](O)/C=C/C=C\C/C=C\C/C=C\CCCC(=O)O,122
2,CN(C)CCCO[C@H]1[C@@H](C(O)CO)OC2OC(C)(C)O[C@H]21 (some centres undefined),7.5
3,CC1(C)S[C@@H]2[C@H](NC(=O)C3(N)CCCCC3)C(=O)N2[C@H]1C(=O)O,3.83
4,CC1O[C@@H](O[C@@H]2C(CO)O[C@@H](OCC3O[C@@H](OC(=O)C45CC[C@@H](C)[C@H](C)[C@H]4C4=CC[C@@H]6[C@@]7(C)C[C@@H](O)[C@H](O)[C@@](C)(CO)C7CC[C@@]6(C)[C@]4(C)CC5)C(O)[C@H](O)[C@@H]3O)C(O)[C@@H]2O)C(O)[C@@H](O)[C@H]1O (some centres undefined),9.83
5,O=C(O)CCC/C=C\C/C=C\C=C\[C@@H](O)C/C=C\CCCCCO,89.3
6,C[N+](C)(CCCOc1ccccc1)c1ccccc1,5.92
7,CCCCC/C=C\C[C@H](O)/C=C/C=C/C=C/[C@@H](O)CCCC(=O)O,96.2
8,C[C@@]1(OC(=O)/C=C\c2ccccc2)C[C@H](O)[C@@]2(O)C=CO[C@H](OC3OC(CO)C(O)C(O)C3O)C12 (some centres undefined),6.83
9,CCC(C(=O)C(C)C(O)C(C)CCc1ccc(C)c(O)c1C(=O)O)[C@H]1O[C@](CC)([C@H]2CC[C@](O)(CC)[C@H](C)O2)C[C@@H]1C (some centres undefined),24.1
10,NCC1OC(O[C@@H]2C(O)[C@H](OC3C(O)C(N)CC(N)C3OC3OC(CO)C(O)C(O)C3N)O[C@@H]2CO)C(N)C(O)C1O (some centres undefined),5.75
11,CCCCC/C=C\C\C=C/C=C/C=C/[C@@H](O)[C@@H](O)CCCC(=O)O,116
12,CCCCC/C=C\C\C=C/C=C/C=C/[C@@H](SCC(N)C(=O)NCC(=O)O)[C@@H](O)CCCC(=O)O (some centres undefined),109
13,NC(=O)c1ccc[n+]([C@H]2O[C@@H](COP(=O)([O-])OP(=O)(O)OC[C@H]3O[C@@H](n4cnc5c(N)ncnc54)C(O)[C@H]3O)C(O)[C@H]2O)c1 (some centres undefined),4.5
14,CCCCC/C=C\C/C=C\C/C=C\C=C\C1CCCC(=O)O1 (centres undefined),76.9
15,CCCCCCCC[C@@H](O)/C=C/C=C/C=C\[C@@H](O)CCCC(=O)O,96.4
16,CCCCC/C=C\C/C=C\C[C@H](O)/C=C/C=C\CCCC(=O)O,91.5
17,O=C(O)CCCC/C=C\C[C@@H](O)/C=C/C=C/C=C\[C@@H](O)CCCC(=O)O,96.1
18,Cc1cc(=O)c2c(O)c3c(O)cc(O)c4c5c(O)cc(O)c6c(O)c7c(=O)cc(C)c8c1c2c(c34)c(c65)c78,52.2
19,CCCCCCCCC1OC1CCCCCCCC(=O)O (centres undefined),92.8
20,N#CC(C#N)=C(N)/C(C#N)=C/c1cc(O)c(O)c(O)c1,82.2

row,Compound,survival
1,C=Cc1c(C)c2cc3nc(cc4[nH]c(cc5nc(cc1[nH]2)C(C)=C5CCC(=O)O)c(CCC(=O)OC)c4C)[C@@]1(C)C3=CC=C(C(=O)OC)C1C(=O)OC (some centres undefined) (tested in a mixture with another compound),12.9
2,CC1O[C@@H](OC2/C=C/C=C/C=C/C=C/C[C@@H](C)OC(=O)/C=C/[C@H]3O[C@@H]3C[C@H](O)C[C@]3(O)C[C@H](O)[C@@H](C(=O)O)[C@H](C2)O3)C(O)C(N)[C@@H]1O (some centres undefined),28.2
3,CCCCCCCN[C@H]1CCC[C@@H]1CCCCCCC(=O)O,114
4,CCCCC[C@H](O)/C=C/C=C/C/C=C\CCCC(=O)O,94.8
5,CCCCCCCCCCCCC/C=C/[C@@H](O)[C@@H](N)COP(=O)(O)O,87.9
6,O=[N+]([O-])c1ccc(Oc2ccc(Br)cc2)c(C(O)[P+](=O)O)c1 (centres undefined),83.4
7,CCCCCCCC/C=C\C/C=C\C=C\C(O)CCCC(=O)O (centres undefined),116
8,CC/C=C\C/C=C\C/C=C\C/C=C\C/C=C\CCC(=O)O[C@H](COCCCCCCCCCCCCCCCC)COP(=O)([O-])OCC[N+](C)(C)C,83.1
9,CC(C)c1cc(/C=C(\C#N)C(=O)NCCCc2ccccc2)cc(C(C)C)c1O,124
10,CCCCC/C=C\C/C=C\C/C=C\C=C\C(O)CCCC(=O)O (centres undefined),122
11,CNC1C(O)C2O[C@H](OC3C(N)C[C@@H](N)C(O)[C@H]3O)C(N)C[C@H]2O[C@@H]1O[C@H]1OC(CO)[C@@H](N)[C@H](O)C1O (some centres undefined),10.6
12,C[C@@]1(O)CCOC(=O)C1,4.42
13,NC(=O)c1ncn([C@@H]2O[C@H](CO)[C@H](O)C2O)n1 (some centres undefined),1.33
14,CN(N=O)C(=O)NC1[C@@H](O)OC(CO)[C@@H](O)[C@H]1O (some centres undefined),8.42
15,CCCCCCCCCCCCC/C=C/[C@@H](O)[C@H](COP(=O)([O-])OCC[N+](C)(C)C)NC(=O)CCCCCCCCCCCCCCCCC,81.8
16,CCCCC[C@H](O)/C=C/[C@@H]1[C@@H](CC(=O)CCC(=O)O)[C@@H](O)C[C@H]1O,104
17,CCNC1CC(N)C(OC2OC(CN)=CCC2N)C(O)C1OC1OCC(C)(O)C(NC)C1O (centres undefined),17.9
18,CCCCC/C=C\C=C\[C@@H](O)C/C=C\C/C=C\CCCC(=O)O,81.2
19,CCCCC[C@H](O)/C=C/C=C\C/C=C\C=C\[C@@H](O)CCCC(=O)O,103
